Inconclusive results are not listed. Activity calls are given as the source filed them. Calls come from the whole dose curve; as a rule, active = well fitted curve in the direction sought with a large enough effect; inconclusive = small, poorly fitted or top-dose-only effect, or another doubt; inactive = no such curve, though single readings can be large; an effect the other way counts as inactive or inconclusive. *1 amine or outer side, *2 acyl side, *3 side chain or, on linkers, in order; H or OH if unused. Where a SMILES comes first, the peptide text is derived from it. Bridges are numbered along the chain shown (N, C = ends). [ ]: non-standard residue; d: D form. The star is where a group is joined. ξ: configuration not given here. ξhTyr(3S-OH,4S-OH,3'-OSO3H) = NC(C(=O)O)[C@H](O)[C@@H](O)c1ccc(O)c(OS(=O)(=O)O)c1; Orn(4R-OH,5R-OH) = O=C([C@H](C[C@@H](O)[C@@H](O)N[*:3])N[*:1])[*:2]; X2 = CCCCCOc1ccc(-c2cc(-c3ccc(C(=O)*)cc3)no2)cc1; X3 = C[C@H]1CN([*:1])C(C(=O)[*:2])[C@H]1O; ξGln(3R-OH) = NC(=O)C[C@@H](O)C(N)C(=O)O; ξPro(4R-OH) = O=C(O)C1C[C@@H](O)CN1; ξThr(3R) = C[C@@H](O)C(N)C(=O)O
Columns and labels:
[1] = target: Calcium and integrin-binding protein 1 (Homo sapiens) (UniProt Q99828); assay: Primary qHTS for Identification of Calcium Integrin Binding Protein 1 (CIB1) Competitor (AID 1508620); settings: CIB1-GST / FITC-alphaIIb peptide fluorescence polarization; series mostly up to 57.7 µM;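 note: GST tagged CIB1 binding a fluorescein labelled alphaIIb integrin peptide tracer; top concentration of the series differs between compounds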
Method in brief: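 CIB1-GST (1 uM final) and compound incubated 15 min at room temperature before adding FITC-alphaIIb peptide tracer (100 nM final). Competition for binding read by fluorescence polarization (ex 480, em 540) after another 15 min at room temperature.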

[2] = Primary qHTS for inhibitors of nuclear receptor binding SET domain protein 2 (NSD2) in an isogenic RCH-ACV NSD2 p.E1099K mutant (9B) (AID 1645876); settings: RCH-ACV NSD2 E1099K (9B) viability, CellTiter-Glo, 72 h; series mostly up to 44.9 µM; note: nearly all actives have a fitted effect of over 70% in size
[3] = Primary qHTS for inhibitors of nuclear receptor binding SET domain protein 2 (NSD2) in an RCH-ACV wild type WT cells (2C) (AID 1645877); settings: RCH-ACV (leukaemia line) NSD2 WT (2C) viability, CellTiter-Glo, 72 h; series mostly up to 44.9 µM; note: nearly all actives have a fitted effect of over 70% in size
% is set by controls: 0 for no effect and ±100 for the full control effect.

Chain of Calcium and integrin-binding protein 1 (Homo sapiens) (Q99828 whole entry, looked up): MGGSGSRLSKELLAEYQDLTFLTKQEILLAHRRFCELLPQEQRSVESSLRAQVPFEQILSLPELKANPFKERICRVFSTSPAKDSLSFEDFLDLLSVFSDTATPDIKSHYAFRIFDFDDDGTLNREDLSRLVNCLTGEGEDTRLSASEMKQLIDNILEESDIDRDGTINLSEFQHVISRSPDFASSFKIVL

C=C1CCC[C@]2(C)CC[C@@](O)(C(=C)C(=O)O)C[C@@H]12
inactive: Potency [1] | Potency [2] | Potency [3]

CCCCCOc1ccc(-c2cc(-c3ccc(C(=O)N[C@H]4C[C@@H](O)[C@@H](O)NC(=O)C5[C@@H](O)[C@@H](C)CN5C(=O)C([C@H](O)CC(N)=O)NC(=O)C([C@H](O)[C@@H](O)c5ccc(O)c(OS(=O)(=O)O)c5)NC(=O)C5C[C@@H](O)CN5C(=O)C([C@@H](C)O)NC4=O)cc3)no2)cc1 (stereo partly drawn) (X2-[Orn(4R-OH,5R-OH)][ξThr(3R)][ξPro(4R-OH)][ξhTyr(3S-OH,4S-OH,3'-OSO3H)][ξGln(3R-OH)][X3]; lactam 1-C)
inactive: Potency [1] | Potency [2] | Potency [3]

COc1ccc(C2(O)c3ccccc3NC(=O)C2OC)cc1 (stereo not drawn)
inactive: Potency [1] | Potency [2] | Potency [3]

O=C(C[C@@H]1C(C(=O)O)=CO[C@@H](O[C@@H]2O[C@H](CO)[C@@H](O)[C@H](O)[C@H]2O)/C1=C\CO)OCCc1ccc(O)c(O)c1
inactive: Potency [1] | Potency [2] | Potency [3]

CC(C)c1ccc2c(c1)[C@H](O)CC1[C@@](C)(C(=O)O)CCC[C@]21C (stereo partly drawn)
inactive: Potency [1] | Potency [2] | Potency [3]

C[C@H]1CC[C@H]2[C@@H](C=C[C@@](C)(O)[C@]2(C)C(=O)CCO)C1
inactive: Potency [1] | Potency [2] | Potency [3]

COc1cc(O)c2c(c1Cl)CC(C)OC2=O (stereo not drawn)
inactive: Potency [1] | Potency [2] | Potency [3]

CC(=O)NC(Cc1ccccc1)C(=O)NC(C(=O)O)C(C)C (stereo not drawn) (Ac-Phe-Val-OH; configuration not given here)
inactive: Potency [1] | Potency [2] | Potency [3]

C/C=C/C=C/[C@@H]1O[C@](O)([C@H](CC)C(=O)NC/C=C/C=C(\C)[C@@H](OC)[C@@H](C)[C@@H]2O[C@H](/C=C/C=C/C=C(\C)C(=O)c3c(O)ccn(C)c3=O)[C@H](O)[C@@H]2O)[C@H](O)[C@H](O)C1(C)C
inactive: Potency [1] | outcome [2] inactive [at 9.23 µM] | outcome [3] inactive [at 9.23 µM]

C[C@@H]1O[C@@H](O[C@H]2[C@H](O)[C@@H](O[C@@H]3O[C@H](CO)[C@H](O)[C@H](O)[C@H]3O)[C@H](O[C@H]3CC[C@@]4(C)C(CC[C@]5(C)C4CC=C4[C@@H]6CC(C)(C)CC[C@]6(C(=O)O[C@@H]6O[C@H](CO)[C@@H](O)[C@H](O)[C@H]6O)CC[C@]45C)C3(C)C)O[C@@H]2C(=O)O)[C@H](O)[C@H](O)[C@H]1O (stereo partly drawn)
inactive: Potency [1] | activity change, negative = viability loss [2] 0.405% [at 9.23 µM] | outcome [3] inactive [at 9.23 µM]

COc1cc(O[C@@H]2O[C@H](CO[C@H]3OC[C@](O)(CO)[C@H]3O)[C@@H](O)[C@H](O)[C@H]2O)cc(OC)c1O
inactive: Potency [1] | Potency [2] | Potency [3]

C=C(CC/C=C(\C)C(=O)O)C1(O)CC=C(C)CC1 (stereo not drawn)
inactive: Potency [1] | Potency [2] | Potency [3]

COC(=O)C(CC1(O)c2ccccc2N2C(=O)C(CC(C)C)NC21)n1cnc2ccccc2c1=O (stereo not drawn)
inactive: Potency [1] | Potency [2] | Potency [3]

C=C1C(OC(C)=O)[C@@]23CCC4[C@](C)(C(=O)O)CCC[C@@]4(C)[C@]2(O)CC[C@H]1C3 (stereo partly drawn)
inactive: Potency [1] | Potency [2] | Potency [3]

COc1cc(/C=C/C(=O)O[C@@H]2O[C@H](CO)[C@@H](O)[C@H](O)[C@H]2O)ccc1O
inactive: Potency [1] | Potency [2] | Potency [3]

CC(C)CC(c1c(O)c(C=O)c(O)c(C=O)c1O)C1CCC(C)(O)C2CC(C(C)(C)O)CCC12C (stereo not drawn)
inactive: Potency [1] | Potency [2] | Potency [3]

OC[C@@]1(O)CO[C@H](OC[C@H]2O[C@@H](OC(CCCCc3ccc(O)cc3)CCc3ccc(O)cc3)[C@H](O[C@H]3OC[C@](O)(CO)[C@H]3O)[C@@H](O)[C@@H]2O)[C@@H]1O (stereo partly drawn)
inactive: Potency [1] | Potency [2] | Potency [3]

COC(=O)[C@H](O)[C@H]1C(C)(C)[C@H](OC(C)=O)[C@@]2(O)C(=O)[C@]1(C)C1CC[C@]3(C)C(CC(=O)O[C@H]3c3ccoc3)[C@]13O[C@@H]32 (stereo partly drawn)
inactive: Potency [1] | Potency [2] | Potency [3]

COC(=O)C(Cc1ccccc1)NC(=O)c1ccccc1 (stereo not drawn)
inactive: Potency [1] | Potency [2] | Potency [3]

O=C(OCc1ccccc1O[C@@H]1O[C@H](CO)[C@@H](O)[C@H](O)[C@H]1O)C1(O)C=CCCC1O (stereo partly drawn)
inactive: Potency [1] | Potency [2] | Potency [3]

COC(=O)C1=CO[C@@H](O[C@@H]2O[C@H](CO)[C@@H](O)[C@H](O)[C@H]2O)[C@@H]2[C@@H](CO)[C@@H](O)C(O)[C@H]12 (stereo partly drawn)
inactive: Potency [1] | Potency [2] | Potency [3]
